What was measured:
Format in all cases: functional
[1] = biological target: Solute carrier family 2, facilitated glucose transporter member 1 (Homo sapiens) (UniProt P11166); assay: ST_JUDE_LEISH: Cytotoxicity at 2uM final concentration against transgenic Leishmania Mexicana promastigotes LmGLUT1 that are glucose transport deficient and complemented with the human glucose transporter GLUT1. Activity is measured by DNA content using SYBR green in vitro
[2] = biological target: Hexose transporter 1 (Plasmodium falciparum) (UniProt O97467); assay: ST_JUDE_LEISH: Cytotoxicity at 2uM final concentration against transgenic Leishmania Mexicana promastigotes LmPfHT that are glucose transport deficient and complemented with the Plasmodium falciparum hexose transporter. Activity is measured by DNA content using SYBR green in vitro
[3] = biological target: Glucose transporter (Leishmania mexicana) (UniProt O61059); assay: ST_JUDE_LEISH: Cytotoxicity at 2uM final concentration against transgenic Leishmania Mexicana promastigotes LmGT2 that are glucose transport deficient and complemented with the L. Mexicana glucose transporter 2. Activity is measured by DNA content using SYBR green in vitro

Solute carrier family 2, facilitated glucose transporter member 1 (Homo sapiens), sequence (P11166 whole entry): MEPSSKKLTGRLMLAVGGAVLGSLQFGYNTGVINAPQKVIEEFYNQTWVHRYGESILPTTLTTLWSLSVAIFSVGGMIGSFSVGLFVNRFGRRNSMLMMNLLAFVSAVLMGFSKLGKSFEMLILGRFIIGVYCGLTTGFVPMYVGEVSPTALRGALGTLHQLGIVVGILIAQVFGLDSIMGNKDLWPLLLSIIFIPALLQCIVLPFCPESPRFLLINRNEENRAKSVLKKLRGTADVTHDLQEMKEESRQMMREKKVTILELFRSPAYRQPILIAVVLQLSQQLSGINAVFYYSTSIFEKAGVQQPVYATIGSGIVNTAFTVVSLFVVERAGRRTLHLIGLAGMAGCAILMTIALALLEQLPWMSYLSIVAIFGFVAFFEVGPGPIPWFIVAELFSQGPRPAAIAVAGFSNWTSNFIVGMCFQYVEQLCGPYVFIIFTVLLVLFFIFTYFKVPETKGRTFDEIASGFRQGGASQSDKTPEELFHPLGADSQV

Row | Structure (SMILES) | inhibition [1] | inhibition [2] | inhibition [3]
1 | CCCCCCC(N)c1ccc(OCCCOc2ccc(C(N)CCCCCC)cc2)cc1 (stereo not drawn) | 107% | 106% | 109%
2 | COc1ccc(C2C(C(=O)Nc3cc(Cl)c(OC)cc3OC)c3ccccc3C(=O)N2C)cc1 (stereo not drawn) | 0.28% | 1.49% | -1.07%
3 | N=C(N)NC(=O)Nc1cc(Cl)c(Cl)c(Cl)c1 | 2.56% | 4% | 2.18%
4 | O=C(NCCc1ccccc1)N(Cc1ccccc1-c1cccc(CNCc2ccc3c(c2)OCO3)c1)C1CCN(Cc2ccccc2)CC1 | 3.72% | 4.3% | 3.13%
5 | N=C(N)c1cccc(OCCCOc2cccc(NC(=O)Nc3ccc([N+](=O)[O-])cc3)c2)c1 | 4.46% | 3.16% | 2.32%
6 | O=C(NCCCCN1CCN(c2cccc(Cl)c2Cl)CC1)c1ccc2c(c1)CCN(C1CCC1)CC2 | 1.09% | -1.47% | -0.46%
7 | Nc1nc2c(ncn2COC(COCc2ccccc2)COCc2ccccc2)c(=O)[nH]1.Nc1nc2ncn(COC(COCc3ccccc3)COCc3ccccc3)c2c(=O)[nH]1 | -0.7% | -2% | -0.45%
8 | Clc1ccc(CNCCCCCCNCc2ccc(Cl)cc2)cc1 | -1.01% | 1.71% | -1.04%
9 | C=CCN1C(=O)C(=Cc2cc(Br)ccc2O)SC1=Nc1ccccc1 | 8.65% | 6.8% | 14.5%
10 | O=C(NCCCN1CCC(NC(=O)c2ccc(-c3cccnc3)cc2)CC1)c1ccc(Cl)c(Cl)c1 | 2.51% | 1.38% | 1.63%
11 | Cc1cc(CN2CCCC(OC(c3ccc(F)cc3)c3ccc(F)cc3)C2)ccc1O (stereo not drawn) | 9.25% | 4.88% | 0.78%
12 | c1cncc(CN2CCN(Cc3ccc(-c4ccc(-c5nc6ccccc6[nH]5)s4)cc3)CC2)c1 | 12.2% | 7.69% | 1.44%
13 | CC1(C)NC(N)=NC(=N)N1OCCCCCOc1ccccc1 | 0.42% | 0.8% | 1.28%
14 | CCN(CC)CCCNC(=O)/C(=C/C=C/c1cc2cc(Cl)c(Cl)cc2[nH]1)OC | 7.56% | 11.3% | 7.84%
15 | Oc1cccc(Nc2ccnc3cc(-c4ccncc4)ccc23)c1 | 10.6% | 9.58% | 8.68%
16 | CC(C)c1cc(Oc2c(I)cc(CCNC(=N)N)cc2I)ccc1O | -0.6% | -0.01% | -2.44%
17 | CN1CCN(Cc2ccc(-c3ccc4c(Nc5cc(O)c(F)cc5Cl)ccnc4c3)o2)CC1 | 4.84% | 2.61% | 2.56%
18 | Cc1cc(N(C)C)nc(Nc2ccc(NS(=O)(=O)c3ccccc3)cc2)n1 | 7.64% | 10.6% | 5.82%
19 | COc1c(C)cc(I)cc1CNCCCNc1cc(=O)c2ccccc2[nH]1 | 0.43% | -0.66% | -0.84%
20 | Cc1cc(F)ccc1Nc1nc(N(C)c2ccccc2)c2cccc(OCCO)c2n1 | 13.7% | 11.2% | 4.48%
21 | Cc1cc(=O)[nH]c(-n2nc(C)cc2NC(=O)C2(c3ccc(Cl)cc3)CCCC2)n1 | 61.6% | 66.3% | 53.5%
22 | O=C(Cc1cc(F)cc(F)c1)NC1CCN(c2ccnc3cc(Cl)ccc23)C1 (stereo not drawn) | 1.93% | 1.66% | 2.22%
23 | O=C(Nc1ccc(S(=O)(=O)N2CCCCC2)cc1)c1cc(-c2ccccc2O)n[nH]1 | 11.8% | 12% | 10.8%

Row | Structure (SMILES) | inhibition [1] | inhibition [2] | inhibition [3]
24 | CN1CCC(N(C)C(=O)C=Cc2cn(-c3ccccc3)nc2-c2cc3ccccc3o2)CC1 | 3% | 1.17% | -0.25%
25 | CCOc1ccc(C(C)NC(=O)c2cc(Cl)ccc2OC)cc1OCC (stereo not drawn) | -0.81% | 0.16% | -2.78%
26 | Cc1nc(-c2ccc(-c3ccc(NC(=O)c4coc5ccc(N6CC(C)N(C)C(C)C6)cc45)cc3)c(C)c2)no1 (stereo not drawn) | -0.52% | 0.17% | 3.28%
27 | O=[N+]([O-])c1cccc(-n2nc(NCc3ccc(Cl)cc3)nc2-c2ccc(F)c(C(F)(F)F)c2)c1 | 1.19% | 2.33% | 0.17%
28 | COc1ccc(CN2CCN(Cc3cc(Cl)ccc3O)CC2CCO)c(C)c1C (stereo not drawn) | -1.12% | 0.94% | 0.13%
29 | CCCCCCOc1ccc(C(=O)NCCCC2CCCN(CCCCCNC(=O)C=Cc3ccc(Cl)c(Cl)c3)C2)cc1 (stereo not drawn) | -0.52% | 0.51% | 1.31%
30 | Cn1ccnc1Sc1ncccc1[N+](=O)[O-] | -2.32% | 0.92% | 1.8%
31 | NC1CCN(c2nc(NCCc3ccc(O)cc3)nc(NCc3ccccc3-c3ccccc3)n2)CC1 | -0.15% | 0.54% | 0.38%
32 | CC(C)CCNCC(O)Cn1c2ccc(Cl)cc2c2cc(Cl)ccc21 (stereo not drawn) | 0.18% | 0.29% | 0.33%
33 | COc1ccc(NC(=O)Nc2cccc(-c3cccc(-c4nc5cc(F)ccc5[nH]4)c3)c2)cc1 | 1.35% | 1.38% | 0.62%
34 | CC(C)(C)c1ccc2[nH]c(-c3ccc(C(=O)NCc4cccc(C(F)(F)F)c4)cc3)nc2c1 | -0.02% | 0.63% | 3.09%
35 | O=C(Nc1ccsc1)Nc1cccc(-c2cccc(-c3nc4cc(F)ccc4[nH]3)c2)c1 | 2.33% | 2.8% | -5.19%
36 | CCCC(=O)NC(c1cccs1)c1cc(Cl)c2cccnc2c1O (stereo not drawn) | 0.53% | 1.83% | -0.61%
37 | Cc1ccc(F)cc1S(=O)(=O)Nc1cccc(CCN2CCC(N3CCCCC3)CC2)c1 | 3.52% | 6.1% | 0.55%
38 | Cc1c(C(=O)Nc2cc(Sc3ccc(F)cc3)cc([N+](=O)[O-])c2)sc2ncn(Cc3cccc(F)c3)c(=O)c12 | 3.77% | -2.45% | 7.11%
39 | O=C(/C=C/c1ccc(Cl)c(Cl)c1)N1CCC(CCN2CCC(c3nc4cc(O)ccc4[nH]3)CC2)CC1 | 1.92% | 0.59% | -0.62%
40 | COc1cc(NC(=O)c2c(-c3c(F)cccc3Cl)noc2C)c(OC)cc1Cl | -2.64% | -1.52% | -4.01%
41 | Cc1onc(-c2c(Cl)cccc2Cl)c1C(=O)NC1=NC(C)(C)ON1c1ccccc1 | 5.88% | 5.44% | 4.86%
42 | COC(=O)c1cccc(CNCc2cccc(-c3ccc(-c4nc5ccccc5[nH]4)cc3)c2)c1 | 5.57% | 5.76% | 2.19%
43 | Oc1cccc(Nc2nc(NCC3CCCO3)c3ccccc3n2)c1 (stereo not drawn) | 27% | 24.8% | 9.1%
44 | CCCC(=O)Nc1ccc(OCCCN(Cc2ccccc2C(F)(F)F)c2ccc(C#N)c(C(F)(F)F)c2)cc1 | 3.53% | 4.53% | 4.55%
45 | CC1(C)S(=O)(=O)CC(O)CS1(=O)=O | 3.87% | 3.02% | 2.49%
46 | CC(=O)Nc1ccc(S(=O)(=O)Nc2ccc(Nc3nc(C)cc(N4CCCCC4)n3)cc2)cc1 | 5.51% | 5.79% | 5.54%

— ChEMBL document CHEMBL3433997, “St. Jude Leishmania screening dataset” (2016)
